Compound activity from PubChem BioAssay.
Most compounds without a hit are left out; they make up all but 3.1% or so of the library.
Calb FLC: affects C. albicans growth with fluconazole. actives 0.57% (n = 300,000). C. albicans CaCi-2 (fluconazole-resistant clinical isolate) + fluconazole, Alamar Blue growth, 48 h. growth inhibition, % (concentration not given with the values). AID 1979;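 active means growth inhibition above about 58% in most replicates, limit read from the data, passing the limit was not always enough; inconclusive means exactly half the replicates above a set limit; inactive means most replicates below a set limit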;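 further: all wells also contain fluconazole at 8 µg/ml as a sub-toxic cotreatment; 0% = median of DMSO wells and 100% = median of geldanamycin control wells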
NadD inh: blocks S. aureus nicotinate mononucleotide adenylyltransferase | purified NadD enzyme, colorimetric absorbance read-out | inhibition, % at 20 µM | actives 0.78% (n = 360,000) | AID 602399; in the data active means inhibition above about 26%
FAS TE block: blocks the thioesterase domain of human fatty acid synthase. P49327. recombinant FAS-TE, OMFH fluorogenic substrate, fluorescence endpoint. inhibition, % at 15 µM. actives 0.67% (n = 360,000). AID 602261;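 active means compounds whose normalised, plate-corrected inhibition of enzyme fluorescence in the single-dose primary screen is 50% or more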;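 further: 0% = DMSO with enzyme and 100% = substrate without enzyme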
Mot1-301 SUMO: blocks SUMOylation pathway, rescuing yeast Mot1-301 growth | actives 1% (n = 320,000) | S. cerevisiae Mot1-301 growth rescue, ATP luminescence, 38.5C; percent above DMSO median, 100 means doubled | growth rescue, % at 18.8 µM;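 active means every valid replicate shows activation above 250% relative to neutral control wells; inactive means the rest, any valid replicate at or below 250%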;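 further: OY570 slx delta 5 strain wells were the positive control but not used for scaling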
ATG4B inhibitor: ATG4B (human) cysteine protease inhibition. actives 0.51% (n = 340,000). inhibition, % at 8.33 µM. ATG4B cleavage of LC3-PLA2, NBD-HPC fluorescence, 1 h. Q9Y4P1; in the data active means inhibition above about 40%
Target sequence (Q9Y4P1 whole entry, looked up): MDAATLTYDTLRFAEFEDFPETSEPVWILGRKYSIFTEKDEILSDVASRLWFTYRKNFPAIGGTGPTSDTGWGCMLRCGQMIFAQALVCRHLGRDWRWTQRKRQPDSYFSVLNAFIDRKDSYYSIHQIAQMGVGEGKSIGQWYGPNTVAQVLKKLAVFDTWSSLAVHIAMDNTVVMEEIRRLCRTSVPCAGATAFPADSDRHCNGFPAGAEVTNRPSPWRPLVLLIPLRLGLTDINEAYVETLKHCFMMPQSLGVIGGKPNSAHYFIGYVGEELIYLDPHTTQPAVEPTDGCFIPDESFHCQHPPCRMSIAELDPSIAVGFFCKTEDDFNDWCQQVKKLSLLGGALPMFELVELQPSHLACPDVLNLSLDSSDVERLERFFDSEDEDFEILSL
Yeast Mot1 SUMO: yeast SUMO pathway inhibition in dose response; shares compounds with Mot1-301 SUMO; S. cerevisiae Mot1-301 galactose growth, ATP luminescence, 24 h; -100 = growth of slx-deleted rescue strain; growth activity, percent, % at 42 µM; 2,300 tested, under 10 active;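 active means Signal drops as the depositor expects, and the fitted half-maximal dose is no more than ten times the top valid tested dose; inconclusive means Poor fit, or a flat curve whose signal drops by 30% to 70%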;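 further: more negative values mean stronger growth rescue toward the control strain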
An asterisk follows results filed as active; ? = inconclusive; · = not tested or not shown; + = active, no number.

SMILES	Calb FLC	NadD inh	FAS TE block	Mot1-301 SUMO	ATG4B inhibitor	Yeast Mot1 SUMO
Cc1nc(N/N=C\c2ccc3c(c2)OCO3)sc1C	-6	10	3	497*	-7	0
COc1ccccc1-c1sc2ccccc2c1-c1ccc2c(c1)OCO2	-10	-4	24	998*	-6	1
COC(=O)c1cc(Cl)c(NC(=O)C(C)C)cc1OC	6	-5	-4	661*	-8	0
COC(=O)C1=C(C)OC(N)=C(C#N)C1c1ccc(OC)c(OC)c1OC (configuration not stated)	?	-1	-6	2	3	·
O=C(Cn1sc2ccccc2c1=O)Nc1ccccc1	·	-4	-7	·	·	·
Cc1ncc(CO)c(/C=N/NC(=S)Nc2cccc(Cl)c2)c1O	-24	12	-5	-11	-17	·
Cc1cc(C)c2nc3sc(=Cc4ccc(-c5ccccc5C(=O)O)o4)c(=O)n3c2c1	·	24	-48	·	·	·
CC(=O)N1CCc2cc(S(=O)(=O)NCCC3=CCCCC3)ccc21	-4	0	5	+	-3	0
O=C1COc2ccc(C(=O)COC(=O)c3ncc(Cl)c(Cl)c3Cl)cc2N1	·	1	24	851*	6	0
O=C(CN1CCN(c2nc(-c3ccccc3)cs2)CC1)NNC(=O)c1ccc(Br)cc1	0	-6	-6	656*	-7	2
CCOc1ccc(C(=O)Nc2ccc(C(F)(F)F)n(C)c2=O)cc1	16	3	0	+	-2	0
CC1CN(CCCOc2ccc([N+](=O)[O-])cc2)CC(C)O1 (configuration not stated)	11	-6	-9	463*	-4	1
CC(C)C(NC(=O)c1ccccc1)C(=O)N1CCN(C/C=C/c2ccccc2)CC1 (configuration not stated)	·	4	-3	-5	-2	·
CCOc1ccc(S(=O)(=O)NCCC(=O)OCC(=O)N2CC(=O)Nc3ccccc32)cc1	11	6	-5	194	-5	·
COc1ccc(OC)c(Cc2nnc(CCC(=O)NCc3ccsc3)o2)c1	-25	-10	-10	+	5	0
CC(C)(C)c1cc(NCc2ccccn2)n2ncc(-c3ccc(Cl)cc3)c2n1	-2	2	37	-15	-9	·
CCCOC(=O)c1ccc(O)c(OC)c1	3	2	-2	398*	0	0
O=C(c1ccc(-c2ccccc2)cc1)C1CCCN(Cc2ccncc2)C1 (configuration not stated)	20	1	2	365*	13	0
CCCCNCC(=O)Nc1sc(C)c(C)c1C(=O)OCC	-14	-3	10	-20	15	·
CN(C)c1ccc(/C=C/c2cccc[n+]2[O-])cc1	4	2	-9	584*	4	0
Cc1cc(C)c2cc(C)c3nnc(SCC(=O)NCc4ccc5c(c4)OCO5)n3c2c1	9	-11	4	621*	-9	0
CCNc1nc(Oc2ccc(C#N)cc2)cc(C(F)(F)F)n1	-6	-1	8	6	9	·
COc1ccc([N+](=O)[O-])c2c(=O)ccoc12	19	-2	-4	585*	-4	0
CC1CCN(CCCCOc2ccc(Cl)cc2)CC1	-5	-9	-8	427*	-5	0
C=CCSc1nnc(COc2ccc(=O)n(-c3ccccc3)n2)n1CC	1	-7	-2	-8	-5	·
SMILES	Calb FLC	NadD inh	FAS TE block	Mot1-301 SUMO	ATG4B inhibitor	Yeast Mot1 SUMO
Cc1ccc2nc(SCC(=O)Nc3cccc(S(N)(=O)=O)c3)[nH]c2c1	3	-9	-8	741*	-17	0
Cc1ccc(C(=O)OCc2nc3ccsc3c(=O)[nH]2)o1	3	-4	-3	15	1	·
CCOC(=O)c1c(C)[nH]c(C)c1S(=O)(=O)NCCc1ccco1	0	4	-4	-14	-5	·
COCCn1c(SCC(=O)Nc2nc3ccccc3s2)nnc1-c1ccoc1C	20	0	-1	601*	-1	1
CCCCCC(=O)Nc1ccc(-c2csc(N)n2)cc1	-48	-1	3	471*	-1	-1
COc1c(C)cccc1C(=O)NCc1ccc2c(c1)OCO2	2	-2	-5	2	2	·
Cc1ccc(C(=O)N2CC(C)OC(C)C2)cc1[N+](=O)[O-] (configuration not stated)	-4	-3	-2	-5	-2	·
COc1ccccc1C(=O)NCCNc1ccc([N+](=O)[O-])cc1Cl	21	-5	22	456*	-2	-1
CCCCNC(=O)Nc1nnc(-c2ccc(OCC)cc2)o1	·	3	-4	-9	-15	·
CC(C)Oc1ccc(C(=O)Nc2c3c(nn2-c2ccccc2)CS(=O)(=O)C3)cc1	10	4	2	-1	-9	·
CCOC(=O)[C@]12CCC=C1N(CCC1=CCCCC1)C(=O)[C@H](CC(=O)N1CCN(C(=O)c3ccco3)CC1)C2	·	1	-8	·	·	·
O=C(c1cnn(-c2ccccc2)c1)c1cc(F)ccc1O	-6	-3	11	-5	13	·
CCN(CC1COc2ccccc2O1)C(=S)NCCCN(C)C (configuration not stated)	?	-6	-5	+	2	0
Cc1ccc(S(=O)(=O)N2[C@@H](c3ccc(Br)cc3)C(C(=O)O)=CC[C@H]2c2ccc(Cl)c(Cl)c2)cc1	·	13	50	·	34	·
O=c1[nH]cnc2ccc([N+](=O)[O-])cc12	2	-3	-2	397*	-8	0
Cc1cc(Nc2nc3c(c(=O)n(C)c(=O)n3C)n2C)n(-c2ccc(Cl)cc2)n1	24	-2	-6	+	1	0
CCN(CC)S(=O)(=O)c1ccc(NC(=O)C2c3ccccc3Oc3ccccc32)cc1	-24	-3	35	147	-4	·
Cc1cccc(S(=O)(=O)Nc2cccc3c2C(=O)c2ccccc2-3)c1	2	1	30	-14	-12	·
O=C(CNC(=O)Cc1ccccc1)N=Nc1c(O)[nH]c2ccccc12	4	-12	-6	8	-5	·
O=S(=O)(Nc1ccc(N2CCOCC2)cc1)c1cccs1	-3	14	-14	579*	1	1
Cc1ccc(-n2c(-c3ccco3)nc3c(cnn3-c3ccc(C)cc3)c2=O)cc1	-3	1	14	734*	-3	0
